{
  "source": "PubChem BioAssay (NCATS)",
  "note": "Several values for one entry are separate records, joined by “and”; a condition that tells them apart may be missing. Equal entries are not always repeated. Records with an inconclusive call do not appear. A number with no mark means an inactive call. Activity calls are given as the source filed them. Calls come from the whole dose curve; as a rule, active = well fitted inhibition curve with a large enough effect; inconclusive = small, poorly fitted or top-dose-only effect; inactive = flat fitted curve, though single readings scatter. Residues, ends and D or L forms follow the SMILES beside them. *: point of attachment. Cbz = O=C(OCc1ccccc1)*; note: nearly all actives have a fitted effect of over 60% in size",
  "data": [
    {"system": "TAB109", "test": "qHTS profiling for inhibitors of Plasmodium falciparum proliferation (AID 504749);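 note: 0% = DMSO vehicle and full inhibition = artemisinin control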", "conditions": "P. falciparum in erythrocytes, SYBR Green DNA, 72 h; series mostly up to 28.7 µM; activity, negative = inhibition: at the top concentration", "outline": "(§1)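 Three-day growth assay of blood-stage parasites in erythrocytes (0.3% parasitemia, 2.5% hematocrit) at 37 C, 5% CO2, quantified by SYBR Green DNA staining after overnight detergent lysis.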", "values": [
      {"smiles": "Nc1nc2c(c(=O)[nH]1)N(C=O)[C@H](CNc1ccc(C(=O)N[C@@H](CCC(=O)O)C(=O)O)cc1)CN2", "activity, negative = inhibition": "7.68% [at 12.8 µM]"},
      {"smiles": "OCC(O)C(O)C(O)CO", "note": "(centres undefined)", "activity, negative = inhibition": "15.8%"},
      {"smiles": "COc1ccc([C@@H]2CNC(=O)C2)cc1OC1CCCC1", "activity, negative = inhibition": "1.18% [at 12.8 µM]"}
    ]},
    {"system": "TAB113", "test": "qHTS profiling for inhibitors of Plasmodium falciparum proliferation (AID 504749);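 note: 0% = DMSO vehicle and full inhibition = artemisinin control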", "conditions": "P. falciparum in erythrocytes, SYBR Green DNA, 72 h; series mostly up to 28.7 µM; activity, negative = inhibition: at the top concentration", "outline": "as §1", "values": [
      {"smiles": "Nc1nc2c(c(=O)[nH]1)N(C=O)[C@H](CNc1ccc(C(=O)N[C@@H](CCC(=O)O)C(=O)O)cc1)CN2", "activity, negative = inhibition": "-7.62% [at 12.8 µM]"},
      {"smiles": "OCC(O)C(O)C(O)CO", "note": "(centres undefined)", "activity, negative = inhibition": "1.89%"},
      {"smiles": "COc1ccc([C@@H]2CNC(=O)C2)cc1OC1CCCC1", "activity, negative = inhibition": "3.21% [at 12.8 µM]"}
    ]},
    {"system": "TAB165", "test": "qHTS profiling for inhibitors of Plasmodium falciparum proliferation (AID 504749);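 note: 0% = DMSO vehicle and full inhibition = artemisinin control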", "conditions": "P. falciparum in erythrocytes, SYBR Green DNA, 72 h; series mostly up to 28.7 µM; activity, negative = inhibition: at the top concentration", "outline": "as §1", "values": [
      {"smiles": "Nc1nc2c(c(=O)[nH]1)N(C=O)[C@H](CNc1ccc(C(=O)N[C@@H](CCC(=O)O)C(=O)O)cc1)CN2", "activity, negative = inhibition": "-0.145% [at 12.8 µM]"},
      {"smiles": "OCC(O)C(O)C(O)CO", "note": "(centres undefined)", "activity, negative = inhibition": "21%"},
      {"smiles": "COc1ccc([C@@H]2CNC(=O)C2)cc1OC1CCCC1", "activity, negative = inhibition": "-3.59% [at 12.8 µM]"}
    ]},
    {"system": "W2", "test": "qHTS profiling for inhibitors of Plasmodium falciparum proliferation (AID 504749);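 note: 0% = DMSO vehicle and full inhibition = artemisinin control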", "conditions": "P. falciparum in erythrocytes, SYBR Green DNA, 72 h; series mostly up to 28.7 µM; activity, negative = inhibition: at the top concentration", "outline": "as §1", "values": [
      {"smiles": "Nc1nc2c(c(=O)[nH]1)N(C=O)[C@H](CNc1ccc(C(=O)N[C@@H](CCC(=O)O)C(=O)O)cc1)CN2", "activity, negative = inhibition": "11.9% [at 12.8 µM]"},
      {"smiles": "OCC(O)C(O)C(O)CO", "note": "(centres undefined)", "activity, negative = inhibition": "8.58%"},
      {"smiles": "COc1ccc([C@@H]2CNC(=O)C2)cc1OC1CCCC1", "activity, negative = inhibition": "5.53% [at 12.8 µM]"}
    ]},
    {"system": "CRL-7250", "test": "Cytotoxic Profiling of Annotated Libraries Using Quantitative High-Throughput Screening (AID 1296008); note: potency is the fitted concentration of half-maximal effect; for max response: % is set by controls: 0 for no effect and ±100 for the full control effect", "conditions": "Five cell lines viability, CellTiter-Glo ATP luminescence, 48-72 h; max response: stronger effect = lower value", "outline": "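Cytotoxicity was measured as CellTiter-Glo ATP luminescence, read after 10 min at room temperature. Compound treatment of the cells lasted 48 or 72 hr at 37 degrees Celsius in a qHTS format.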", "values": [
      {"smiles": "COc1cc(C(=O)NC2CCN(C)CC2)ccc1Nc1ncc2c(n1)N(C1CCCC1)CCC(=O)N2C(C)C", "max response": "-17.1%"},
      {"smiles": "Nc1nc2c(c(=O)[nH]1)N(C=O)[C@H](CNc1ccc(C(=O)N[C@@H](CCC(=O)O)C(=O)O)cc1)CN2", "max response": "-8.32%"},
      {"smiles": "O=C(O)C[C@H](O)C[C@H](O)C=Cc1c(C2CC2)nc2ccccc2c1-c1ccc(F)cc1", "Potency": "662 nM (active)"},
      {"smiles": "CC(C)C[C@@H](C=O)NC(=O)[C@H](CC(C)C)NC(=O)[C@H](CC(C)C)NC(=O)OCc1ccccc1", "note": "(Cbz-Leu-Leu-Leu-aldehyde)", "Potency": "1660 nM (active)"},
      {"smiles": "COC(=O)C=CC(=O)OC", "max response": "-5.16%"},
      {"smiles": "CC(C)(C)[C@H](NC(=O)c1ccc(N)c(Cl)c1)C(=O)N1CCC[C@@H]1C(=O)N[C@H](C#N)CC(=O)O", "outcome": "inactive"},
      {"smiles": "CCC(C=C[C@@H]1OC(=O)C=C[C@H]1C)=C[C@H](C)CC=CC(C)=C[C@@H](C)C(=O)[C@@H](C)[C@H](O)[C@@H](C)CC(C)=CC(=O)O", "Potency": "55.3 nM (active)"},
      {"smiles": "CC[C@H]1OC(=O)[C@H](C)[C@@H](O[C@H]2C[C@@](C)(OC)[C@@H](O)[C@H](C)O2)[C@H](C)[C@@H](O[C@@H]2O[C@@H](C)C[C@H](N(C)C)[C@@H]2O)[C@](C)(O)C[C@@H](C)C(=O)[C@H](C)[C@@H](O)[C@]1(C)O", "max response": "0.799%"},
      {"smiles": "COc1cc(C[C@@H](CO)[C@H](CO)Cc2ccc(O)c(OC)c2)ccc1O", "max response": "-0.633%"},
      {"smiles": "COc1cc(C=CC(=O)CC(=O)C=Cc2ccc(O)c(OC)c2)ccc1O", "Potency": "34000 nM (active)"},
      {"smiles": "CN1C(C(=O)Nc2ccccn2)=C(O)c2sc(Cl)cc2S1(=O)=O", "outcome": "inactive"},
      {"smiles": "Oc1ccc([C@@H]2Oc3ccc(O)cc3[C@@H]3CCC[C@@H]32)cc1", "max response": "-17% and -0.0013%"},
      {"smiles": "Oc1cc2c(cc1O)C1c3ccc(O)c(O)c3OCC1(O)C2", "note": "(centres undefined)", "max response": "1.81%"},
      {"smiles": "Cn1c(Nc2ccc(C(F)(F)F)cc2)nc2cc(Oc3ccnc(-c4ncc(C(F)(F)F)[nH]4)c3)ccc21", "Potency": "372 nM (active)"},
      {"smiles": "CNC(=O)Nc1ccc(-c2nc(N3CC4CCC(C3)O4)c3cnn(C4CCC5(CC4)OCCO5)c3n2)cc1", "Potency": "4.7 nM (active)"},
      {"smiles": "C=CC(=O)Nc1cccc(Nc2nc(NC3CCC(N(C)C)CC3)nc3c2ncn3C(C)C)c1", "note": "(centres undefined)", "Potency": "590 nM (active)"},
      {"smiles": "CC(=O)O[C@]1(C(C)=O)CC[C@H]2[C@@H]3C=C(C)C4=CC(=O)CC[C@]4(C)[C@@H]3CC[C@@]21C", "outcome": "inactive"},
      {"smiles": "CC1=C(C(=O)Nc2cc3cn[nH]c3cc2F)C(c2ccc(Cl)cc2F)N=C(c2ccnc(Cl)c2)N1", "note": "(centres undefined)", "max response": "-26.3%"},
      {"smiles": "C[C@@H](NCc1cc2ccccc2[nH]1)c1cccc2ccccc12", "max response": "3.32%"},
      {"smiles": "CC(=O)O[C@H]1C[C@@H]2CC[C@H]3[C@H]4C[C@H]([N+]5(C)CCCCC5)[C@@H](OC(C)=O)[C@@]4(C)CC[C@@H]3[C@@]2(C)C[C@H]1[N+]1(C)CCCCC1", "max response": "0.398%"},
      {"smiles": "C=CC[C@@H]1C=C(C)C[C@H](C)C[C@H](OC)[C@H]2O[C@@](O)(C(=O)C(=O)N3CCCC[C@H]3C(=O)O[C@H](C(C)=C[C@@H]3CC[C@H](O)[C@H](OC)C3)[C@@H](C)[C@@H](O)CC1=O)[C@@H](C)C[C@@H]2OC", "max response": "-10%"},
      {"smiles": "C[C@@H]1C(=O)O[C@H]2CC34[C@H]5C[C@@H](C(C)(C)C)C36[C@H](OC(=O)[C@@H]6O)O[C@@]4(C(=O)O5)[C@]21O", "note": "(some centres undefined)", "outcome": "inactive"}
    ]}
  ]
}
